The results in this text go back to article PMC5540273 (PLoS ONE, 2017).

Structures are written as SMILES.

Common to all, as to conditions: concentration: 1 μM, replicates: in singlicate; n = 1
Assay [1] deals with PIP5K1A.
The subject of assay [2] is PIP5K1C.
Assay [3] has as its system PIP5K2B.
In assay [4] the test system is T1, PIP5K2C.
T1 construct: gene PIP4K2C

Assay [5] relates to T2, PKAC-alpha.
T2 construct: gene PRKACA

The test system of assay [6] is T3, PKAC-beta.
T3 construct: gene PRKACB

Assay [7] has as its system PKMYT1.
For assay [8], the system named is PKN1.
Assay [9] relates to PKN2.
In assay [10] the test system is PLK1.
The subject of assay [11] is PLK2.
Assay [12] relates to PLK3.
Assay [13] has as its system PLK4.
Assay [14] has as its system PRKCD.
Assay [15] has as its system PRKCE.
Assay [16] relates to PRKCH.
The test system of assay [17] is PRKCI.
The test system of assay [18] is PRKCQ.
The subject of assay [19] is PRKD1.
Assay [20] concerns PRKD2.
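Further: KINOMEscan kinase panel screen.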

With `Cc1ccc(C(=O)N2CC[C@@H](O)C2)cc1-n1c(C)cc(OCc2ccc(F)cc2F)c(Br)c1=O`, the “%Inh” value in assay [1] was 0%; in [2], 50%; in assay [3], 0%; in [4], 38%; in assay [5], 3%; in assay [6] it was 0%. For the same compound, the “%Inh” value amounted to 0% in [7]; 16% in [8]; 0% in assay [9]; 0% in assay [10]; 0% in assay [11]; 0% in assay [12]. Also, the “%Inh” value in assay [13] is 0%; in [14], 0%; in assay [15] it was 0%; in assay [16], 0%; in assay [17] it was 2%; in assay [18] it was 0%. Moreover, the “%Inh” value in [19] and in assay [20] was 0% each time.

Consider `Oc1cc(Nc2ccnc3cc(I)ccc23)ccc1F` [GW552771], for which the “%Inh” value in assay [1] came to 8%; in assay [2], 13%; in assay [3], 0%; in [4], 30%; in assay [5], 0%; in assay [6], 0%. In addition, the “%Inh” value in assay [7] came to 0%; in assay [8], 19%; in assay [9], 0%; in assay [10] it was 0%; in assay [11], 0%; in assay [12], 0%. The “%Inh” value in assay [13] came to 0%; in assay [14] it was 0%; in [15], 3%; in assay [16], 13%; in assay [17], 30%; in assay [18], 0%. Moreover, the “%Inh” value in [19] came to 45%; in [20], 30%.

Consider `NCCCC(NC(=O)c1cc(Br)c(-c2ccnc3[nH]ccc23)s1)c1ccccc1.O=C(O)C(F)(F)F.O=C(O)C(F)(F)F` (stereo not drawn) [GSK1287544], for which the “%Inh” value in assay [1] came out at 72%; in assay [2], 42%; in [3], 60%; in [4], 28%; in assay [5], 99.4%; in assay [6], 99.2%. Further, the “%Inh” value in [7] stood at 0%; in assay [8], 18%; in assay [9], 58%; in assay [10] it was 0%; in assay [11], 14%; in assay [12], 0%. In addition, the “%Inh” value was 0% in assay [13]; 95.6% in assay [14]; 92.5% in [15]; 94.7% in assay [16]; 31% in [17]; 75% in assay [18]. Besides, the results for the “%Inh” value in assay [19] and in [20] were 29% and 36%, respectively.

Take `Cl.Cl.NCC(NC(=O)c1cc(-c2ccccc2)c(-c2ccnc3[nH]ccc23)s1)c1ccccc1` (stereo not drawn) [GSK1321561]: the “%Inh” value in [1] came out at 8%; in assay [2], 50%; in assay [3], 14%; in assay [4], 7%; in assay [5], 98.3%; in [6], 97%. Also, the “%Inh” value in assay [7] amounted to 3%; in assay [8], 25%; in assay [9], 19%; in [10] it was 5%; in [11], 30%; in [12], 0%. Besides, the “%Inh” value in assay [13] came out at 4%; in assay [14] it was 98%; in assay [15], 69%; in assay [16], 86%; in assay [17], 37%; in [18] it was 49%. For the same compound, the “%Inh” value in assay [19] was 38%; in assay [20] it was 8%.

For `COc1cc(Nc2nccc(N3CCC(NC(=O)c4cc5ccccc5s4)C3)n2)cc(OC)c1OC` (stereo not drawn) [GSK1379760], the “%Inh” value worked out at 26% in assay [1]; 52% in assay [2]; 15% in [3]; 92.6% in [4]; 18% in assay [5]; 0% in [6]. In addition, the “%Inh” value in assay [7] was 0%; in assay [8], 0%; in [9], 1%; in assay [10] it was 17%; in assay [11], 0%; in assay [12] it was 14%. The “%Inh” value in assay [13] was 0%; in assay [14], 7%; in [15], 14%; in [16], 5%; in assay [17], 7%; in assay [18], 3%. The “%Inh” value in assay [19] was found to be 0%; in assay [20], 23%.

On to `Cc1cccc(NC(=O)Nc2ccc(Oc3ncnc4ccn(C)c34)cc2)c1`, for which the “%Inh” value in [1] amounted to 0%; in assay [2] it was 49%; in assay [3], 2%; in assay [4], 32%; in assay [5] it was 0%; in assay [6], 0%. The “%Inh” value in assay [7] turned out to be 0%; in assay [8], 0%; in assay [9], 0%; in [10], 0%; in [11] it was 0%; in assay [12] it was 3%. For the same compound, the “%Inh” value in assay [13] is 0%; in assay [14], 0%; in [15] it was 7%; in assay [16] it was 0%; in [17], 0%; in assay [18] it was 0%. Also, the “%Inh” value in [19] and in [20] was 0% each time.

Take `O=C(Nc1cccc(-c2nn3ncccc3c2-c2ccnc(Nc3ccccc3)n2)c1)c1c(F)cccc1F` [GSK198271]: the “%Inh” value in [1] was found to be 0%; in [2], 0%; in assay [3], 11%; in assay [4], 27%; in [5] it was 5%; in assay [6], 2%. The “%Inh” value is recorded as 7% in [7]; 8% in assay [8]; 0% in [9]; 3% in assay [10]; 55% in [11]; 82% in assay [12]. For the same compound, the “%Inh” value in assay [13] worked out at 1%; in assay [14], 0%; in assay [15], 8%; in [16], 16%; in assay [17], 9%; in assay [18], 48%. Moreover, the “%Inh” value in assay [19] is on record as 27%; in assay [20] it was 20%.

In the case of `CC(C)(C)c1ccc2nccc(Nc3cccc(O)c3)c2c1` [GW856795], the “%Inh” value in assay [1] is recorded as 29%; in [2], 40%; in [3], 8%; in [4], 7%; in [5] it was 90.5%; in [6], 0%. Besides, the “%Inh” value in assay [7], in assay [8], in assay [9], in assay [10], in [11] and in assay [12] was 0% in each case. In addition, the “%Inh” value came to 7% in assay [13]; 0% in assay [14]; 22% in assay [15]; 0% in [16]; 0% in assay [17]; 0% in assay [18]. The “%Inh” value is listed as 9% in assay [19] and 6% in [20].

For the compound `CNC(=O)c1ccccc1Nc1nc(Nc2ccc(N3CCOCC3)cc2)ncc1Cl.Cl` [GSK1576028], the “%Inh” value in assay [1] was determined as 45%; in assay [2], 0%; in assay [3], 85%; in [4], 57%; in [5], 96.5%; in assay [6] it was 93.6%. In addition, the “%Inh” value in assay [7] was 32%; in [8] it was 55%; in [9], 52%; in assay [10], 96.3%; in assay [11], 81%; in assay [12] it was 85%. The “%Inh” value in assay [13] stood at 100%; in [14], 24%; in [15], 64%; in assay [16], 0%; in assay [17] it was 11%; in [18], 84%. The results for the “%Inh” value in [19] and in [20] were 0% and 17%, respectively.
